High-throughput results as filed in PubChem.
Only some compounds are listed: those with a hit (about 6.7% of all), similar ones and a draw of the others.
T_cruzi_growth-1 = blocks T. cruzi growth in NIH3T3 culture. T. cruzi beta-gal in NIH3T3, GalScreen luminescence, 90 h. 77,000 compounds, 5.9% hits. inhibition, % at 8.34 µM;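 active = mean inhibition above about 93%, with at least 55% of replicates each passing it, limit read from the data, passing the limit was not always enough; inconclusive = only one of those two conditions holds; inactive = neither condition holds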
Pf_Dd2_inh = blocks growth of Plasmodium falciparum Dd2 parasites; P. falciparum Dd2 growth, SYBR Green, 72 h; stronger effect = lower value; activity change, % at 10 µM; 94,000 compounds, 2.3% hits; in the data active = activity change below about -80%; inconclusive = no clear call, values can overlap the other calls
C_diff_HTS = C. difficile growth inhibition; Clostridium difficile clinical isolate growth, OD600, 24 h; stronger effect = lower value; growth activity, negative = inhibition, % at 16 µg/mL (by protocol); 86,000 compounds, 0.25% hits; AID 1259249;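 active = mean growth activity at or below -80% and every replicate also at or below -80%; inconclusive = mean at or below -80% but some replicate above -80%; inactive = mean growth activity above -80%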
T_cruzi_growth-2 = blocks T. cruzi growth in NIH3T3 host cells; T. cruzi beta-gal in NIH3T3, GalScreen luminescence, 90 h; AID 651739; 5,600 compounds, 72% hits; shares compounds with T_cruzi_growth-1; inhibition, % at 8.35 µM;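 active = mean replicate inhibition above about 95% and at least 55% of replicates individually reaching it, limit read from the data; inconclusive = only one of the two criteria is met; inactive = neither criterion is met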
T_cruzi_growth-3 = inhibitors of T. cruzi proliferation; shares compounds with T_cruzi_growth-1; T. cruzi beta-gal in NIH3T3, GalScreen luminescence, 90 h; inhibition, % at 2.09 µM; 5,600 compounds, 21% hits; AID 651740;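 active = mean inhibition above about 95%, with at least 55% of replicates also reaching it, limit read from the data; inconclusive = meets just one of the two conditions; inactive = meets neither condition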
NIH3T3_tox = kills mouse NIH/3T3 fibroblasts | cytotoxicity (signal decrease), % at 8.35 µM | 5,600 compounds, 14% hits | NIH/3T3 viability, CellTiter-Glo ATP luminescence, 90 h | AID 651742 | shares compounds with T_cruzi_growth-1;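 active = mean signal decrease across replicates above about 35% based on untreated-well scatter, with enough replicates individually passing, limit read from the data; inconclusive = no rule stated though some were filed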
3T3_cytotox_2 = kills mouse NIH/3T3 fibroblasts | 5,600 compounds, 56% hits | NIH/3T3 viability, CellTiter-Glo ATP luminescence, 90 h | shares compounds with T_cruzi_growth-1 | inhibition, % at 24.9 µM;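 active = mean loss of cell viability signal at or above a set limit, and enough replicates individually reaching it; inconclusive = meets only the mean limit or only the replicate share; inactive = meets neither condition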
Numbers stand for hits; - = inactive; ? = inconclusive; . = no result given.

SMILES T_cruzi_growth-1 Pf_Dd2_inh C_diff_HTS T_cruzi_growth-2 T_cruzi_growth-3 NIH3T3_tox 3T3_cytotox_2
C[C@@H]1CN([C@@H](C)CO)S(=O)(=O)c2ccc(-c3cccc(F)c3)cc2O[C@H]1CN(C)C(=O)c1cccc(F)c1 100.0 - - 98.1 - 53.2 39.9
C[C@@H]1CCCCO[C@H](CN(C)C(=O)NC2CCCCC2)[C@@H](C)CN([C@@H](C)CO)C(=O)c2cc(NS(=O)(=O)c3ccccc3)ccc2O1 - - - . . . .
Cc1ccc(S(=O)(=O)Nc2ccc3c(c2)CC(=O)N([C@H](C)CO)C[C@@H](C)[C@@H](CN(C)Cc2ccc4c(c2)OCO4)O3)cc1 - - - . . . .
C[C@H]1CN([C@@H](C)CO)C(=O)CCCn2cc(nn2)CO[C@H]1CN(C)C(=O)Nc1cccc(Oc2ccccn2)c1 - - - . . . .
O=C(Nc1ccc(F)cc1)N1CCCCN2[C@H](C1)[C@@H](c1ccc(-c3ccccc3F)cc1)[C@@H]2CO - - - . . . .
C[C@@H]1CN([C@@H](C)CO)C(=O)c2cccc(N(C)C)c2O[C@H]1CN(C)Cc1ccc(Cl)c(Cl)c1 - - - . . . .
CO[C@H]1CC[C@H]2CCOc3ccc(C#N)cc3C(=O)N(C)C[C@@H](OC)[C@H](C)C(=O)N(C)C[C@@H]1O2 - . - . . . .
C[C@H]1CN([C@@H](C)CO)C(=O)c2c(c3ccccc3n2C)-c2ccccc2CO[C@H]1CN(C)S(=O)(=O)c1ccccc1C#N 107 - - - - ? 85
CCNC(=O)C[C@@H]1CC[C@H]2[C@H](COc3ccc(NC(=O)Nc4cccc(C)c4)cc3C(=O)N2C)O1 - - - . . . .
COc1cccc(S(=O)(=O)N[C@H]2CC[C@H](CC(=O)NC3CCC3)O[C@@H]2CO)c1 - - - . . . .
COc1ccc(CN(C)C[C@H]2Oc3ccc(NC(=O)Nc4c(C)noc4C)cc3CC(=O)N([C@H](C)CO)C[C@H]2C)cc1 - - - . . . .
CC(C)NC(=O)Nc1cccc2c1O[C@@H](CN(C)C(=O)Nc1ccc3c(c1)OCO3)[C@H](C)CN([C@H](C)CO)C2=O - - . . . . .
O=C(C1CC1)N1CCCCN2[C@H](CO)[C@H](c3ccc(C#CC4CC4)cc3)[C@H]2C1 - - - . . . .
CC(C)CC#Cc1ccc2c(c1)O[C@@H](CN(C)Cc1ccccc1)[C@H](C)CN([C@@H](C)CO)S2(=O)=O 125 - - 106 ? 49 104
O=C(c1ccc(F)cc1)N1CCCCN2[C@H](CO)[C@@H](c3ccc(-c4ccc(F)cc4)cc3)[C@H]2C1 111.0 - - 104.1 - 36.9 103.2
COc1cccc(C#Cc2ccc3c(c2)O[C@H](CN(C)C(C)=O)[C@H](C)CN([C@@H](C)CO)S3(=O)=O)c1 - - - . . . .
C[C@@H]1CN([C@@H](C)CO)C(=O)c2cc(-c3cccnc3)cnc2O[C@H]1CN(C)C(=O)C1CCC1 - - - . . . .
C/C=C/c1ccc2c(c1)O[C@@H](CN(C)Cc1cccnc1)[C@H](C)CN([C@@H](C)CO)S2(=O)=O 106 - - 101 - 38 70
C[C@@H]1CN([C@@H](C)CO)C(=O)c2cc(NC(=O)Nc3ccc(C(F)(F)F)cc3)ccc2O[C@@H](C)CCCCO[C@@H]1CN(C)Cc1ccc(C(F)(F)F)cc1 95 - - 102 105 - -
CC(C)CC#Cc1ccc2c(c1)O[C@@H](CN(C)Cc1ccc(F)cc1)[C@H](C)CN([C@@H](C)CO)S2(=O)=O - - - . . . .
Cc1ccccc1S(=O)(=O)N1CCCCN2[C@H](CO)[C@@H](c3ccc(-c4cncnc4)cc3)[C@H]2C1 - - - . . . .
C[C@@H]1CN([C@@H](C)CO)C(=O)Cc2cc(NC(=O)Nc3cccc4ccccc34)ccc2O[C@@H]1CN(C)Cc1ccc(-c2ccccc2)cc1 103 - - 108 - - ?
Cc1noc(C)c1NC(=O)N(C)C[C@@H]1Oc2ccc(NC(=O)NC(C)C)cc2C(=O)N([C@@H](C)CO)C[C@@H]1C - - - . . . .
C[C@@H]1CCCCO[C@@H](CN(C)Cc2ccc3c(c2)OCO3)[C@@H](C)CN([C@@H](C)CO)C(=O)c2cc(NS(=O)(=O)c3ccc(Cl)cc3)ccc2O1 - - . . . . .
COc1ccccc1-c1ccc2c(c1)O[C@@H](CN(C)S(=O)(=O)c1ccc(C)cc1)[C@H](C)CN([C@@H](C)CO)S2(=O)=O 126 -84 - 100 - - 46
SMILES T_cruzi_growth-1 Pf_Dd2_inh C_diff_HTS T_cruzi_growth-2 T_cruzi_growth-3 NIH3T3_tox 3T3_cytotox_2
O=S(=O)(c1ccccc1)N1CCCCN2[C@H](C1)[C@H](c1ccc(C#Cc3ccccc3)cc1)[C@@H]2CO ? - - 101 - ? 105
C[C@H]1CN([C@@H](C)CO)S(=O)(=O)c2ccc(-c3cccnc3)cc2O[C@@H]1CN(C)C(=O)c1cccc(F)c1 - - - . . . .
C[C@H]1CN([C@@H](C)CO)C(=O)c2ccccc2-c2ccccc2CO[C@H]1CN(C)C(=O)c1ccncc1 - - - . . . .
N#C[C@H]1[C@H](c2ccc(C#Cc3ccccc3F)cc2)[C@@H](CO)N1C(=O)C1CCC1 99 - - 103 101 - -
CN(C)CC(=O)N1[C@H](C(=O)NCc2ccccc2F)[C@@H](CO)[C@@H]2Cn3c(cccc3=O)[C@@H]21 . - - . . . .
COc1cccc(S(=O)(=O)Nc2ccc3c(c2)OC[C@H](C)N(Cc2ccccc2F)C[C@@H](C)[C@H](OC)CN(C)C3=O)c1 - - . . . . .
O=C(C[C@H]1CC[C@H]2[C@@H](COC[C@H](O)CN2C(=O)Nc2cc(Cl)cc(Cl)c2)O1)N1CCCCC1 99 - . 109 - - -
COc1ccc(S(=O)(=O)N(C)C[C@@H]2Oc3ccc(NC(=O)c4ccncc4)cc3C(=O)N([C@H](C)CO)C[C@@H]2C)cc1 - - - . . . .
C[C@@H]1CN([C@@H](C)CO)C(=O)c2cc(NS(=O)(=O)c3ccc(Cl)cc3)ccc2O[C@@H](C)CCCCO[C@@H]1CN(C)S(=O)(=O)c1cccs1 - - - . . . .
C[C@H]1CN([C@@H](C)CO)S(=O)(=O)c2ccc(-c3ccccc3)cc2O[C@@H]1CN(C)Cc1cccc(F)c1 119 - - - 108 ? 103
O=C(C[C@H]1C[C@@H]2c3cc(NC(=O)c4ccc5c(c4)OCO5)ccc3O[C@@H]2[C@H](CO)O1)NCc1ccccn1 - - - . . . .
COc1ccc(CN(C)C[C@H]2OCCCC[C@H](C)Oc3ccc(NC(=O)Nc4ccc(OC)cc4)cc3C(=O)N([C@@H](C)CO)C[C@@H]2C)cc1 110 - . 112 - - 104
O=C(c1ccccn1)N1C[C@@H]2[C@H](c3ccccc31)[C@@H](CO)N2C(=O)Nc1ccccc1F - - - . . . .
CC(C)NC(=O)N(C)C[C@H]1OCCCC[C@H](C)Oc2ccc(NC(=O)Nc3ccc(C(F)(F)F)cc3)cc2C(=O)N([C@@H](C)CO)C[C@H]1C - - - . . . .
Cc1ccc(S(=O)(=O)Nc2ccc3c(c2)C(=O)N([C@H](C)CO)C[C@H](C)[C@@H](CN(C)Cc2ccccc2)OCCCC[C@@H](C)O3)cc1 - - - . . . .
O=C(c1cccc(F)c1)N1CC[C@@H]2[C@H]1c1cc(-c3ccccc3F)ccc1N[C@@H]2CO - - - . . . .
COc1ccc(NC(=O)Nc2ccc3c(c2)C(=O)N([C@@H](C)CO)C[C@H](C)[C@H](CN(C)Cc2ccccc2)O3)cc1 - - - . . . .
